# FLuc modulator – inhibits or activates purified firefly luciferase, miR-21 counter-screen; P08659; purified FLuc, Km substrates, luminescence inhibition; Potency, µM (series often up to 57.5 µM), inactives show at the top dose activity change, negative = inhibition, most hits filed as inhibitors; 6.9% of 360,000 active; AID 588342;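 further: plate controls were vehicle for no effect and reference inhibitor for full effect; nearly all actives have a fitted effect of over 55% in size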
# Target sequence (P08659 whole entry, looked up): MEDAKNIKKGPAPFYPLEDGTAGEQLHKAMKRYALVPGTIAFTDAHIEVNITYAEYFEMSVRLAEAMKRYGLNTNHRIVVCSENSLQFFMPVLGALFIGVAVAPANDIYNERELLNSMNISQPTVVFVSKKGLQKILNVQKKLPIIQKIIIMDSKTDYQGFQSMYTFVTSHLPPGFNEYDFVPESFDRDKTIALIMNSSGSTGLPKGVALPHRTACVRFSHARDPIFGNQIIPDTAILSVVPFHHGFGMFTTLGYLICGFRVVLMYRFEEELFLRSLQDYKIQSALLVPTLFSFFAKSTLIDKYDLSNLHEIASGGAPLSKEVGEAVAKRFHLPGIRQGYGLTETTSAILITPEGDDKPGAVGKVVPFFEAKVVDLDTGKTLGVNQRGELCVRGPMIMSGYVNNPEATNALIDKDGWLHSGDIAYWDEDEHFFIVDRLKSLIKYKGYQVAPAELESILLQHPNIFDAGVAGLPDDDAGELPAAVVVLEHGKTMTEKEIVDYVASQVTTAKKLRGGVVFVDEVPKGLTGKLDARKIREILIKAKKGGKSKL
#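 Purified P. pyralis luciferase, 10 nM final, with Km-level 10 uM D-luciferin and 10 uM ATP in 50 mM Tris acetate pH 7.5, 10 mM Mg acetate, 0.01% Tween-20, 0.05% BSA; 6-point qHTS titration about 60 µM downward; luminescence read.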
# SMN2 splice enh – increases expression of the SMN2 splice variant; HEK293 SMN2-luciferase splicing reporter, luminescence, 30-36 h; 2.8% of 210,000 active; Potency, µM (top dose mostly 46.1 µM), without a hit: at the highest dose activity change, positive = activation, usual class: activators; AID 1458; further: % of control where 0% means no effect; nearly all actives have a fitted effect of over 55% in size
#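 qHTS luciferase splicing reporter: luminescence rises when SMN2 exon 7 is included in transfected HEK293 cells. Compound exposure lasted 30-36 h at 37C, with 4.5 mM final sodium butyrate as control, followed by a ONE-Glo read.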
# NPC1 promoter act – activates the NPC1 promoter; Huh7 NPC1 promoter luciferase reporter, 24 h; Potency, µM (titrated, usually from 9.22 µM), inactives show at the highest dose activation, usual class: activators; 2.4% of 320,000 active; AID 485313; further: % of control where 0% means no effect; nearly all actives have a fitted effect of over 60% in size
#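 Luminescence read-out of NPC1 promoter-driven luciferase in stably transfected Huh7 cells; compounds delivered in DMSO and left 24 h at 37C, 5% CO2, qHTS titration format.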
# Rab9 promoter act – activates the Rab9 promoter | Huh7 Rab9 promoter-luciferase reporter, luminescence, 24 h | Potency, µM (highest dose often 9.22 µM), for the others: top-dose activation, negative = inhibition, actives largely listed as activators | 2.8% of 320,000 active | AID 485297; further: % of control where 0% means no effect; nearly all actives have a fitted effect of over 60% in size
#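 Using Huh7 cells stably transfected with Rab9 promoter–luciferase, compounds were incubated 24 h at 37 °C, 5% CO2; luciferase luminescence was read 10 min after reagent addition.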
# ELG1 repair inh – blocks ELG1-dependent DNA repair in HEK293T cells; HEK293T ELG1-luciferase reporter, luminescence, 16 h; DNA damage induced by 5-fluorouridine; Potency, µM (series often up to 46.1 µM), inactives show top-dose activity change, negative = inhibition, most hits filed as inhibitors; 2.3% of 330,000 active; further: on the % scale 0 is the no-effect control and ±100 the full control effect; nearly all actives have a fitted effect of over 55% in size
#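 Step one: seed 2,000 cells per well. Step two: pin-transfer compound or DMSO alongside 5-fluorouridine. Step three: incubate 16 hr, 37 °C, 5% CO2. Step four: add ONE-Glo, wait 30 min, read luminescence.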
# ELG1 genotoxic – induces genotoxicity in HEK293T cells with luciferase-tagged ELG1; 1.3% of 330,000 active; HEK293T ELG1-luciferase reporter, luminescence, 16 h; AID 504466; Potency, µM (top dose mostly 46 µM), without a hit: at the top dose activity change, positive = activation, most hits filed as activators; further: % of control where 0% means no effect; nearly all actives have a fitted effect of over 60% in size
#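 Genotoxic stress is detected as increased luminescence from luciferase-tagged ELG1 in HEK293T cells, measured with ONE-Glo after a 16 hr treatment at 37 °C.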
# Starred values were filed as active, the others as inactive; ? = inconclusive; . = no result given; [ ] = remark or other dose. In the library only some 9.3% were active in any assay of this set; here they are far more common. The call rests on the fitted dose curve; in most records, active means well fitted curve in the direction sought with a large enough effect; inconclusive means small, poorly fitted or top-dose-only effect, or another doubt; inactive means no such curve, though single readings can be large; an effect the other way counts as inactive or inconclusive. Potency means the concentration at half of the fitted maximal effect.
SMILES,FLuc modulator,SMN2 splice enh,NPC1 promoter act,Rab9 promoter act,ELG1 repair inh,ELG1 genotoxic
C=CCSc1nc(C)cc2c1C(=O)OC2,2.8%,29.2%,-2.5%,0.1%,-14.2%,?
COCCN=c1scc(-c2cc(OC)c(OC)c(OC)c2)n1/N=C/c1c(C)[nH]c2ccccc12,-5.3%,21.0%,-1.1%,0.0%,7.31µM*,-7.3%
OC[C@H]1O[C@H](n2cnc3c(N[C@H]4CCC[C@@H]4O)ncnc32)[C@H](O)[C@@H]1O,.,.,7.6%[46.1 µM],2.9%[46.1 µM],.,.
Cc1ccc(C(=O)Nc2sc(C)c(-c3ccccc3)c2C(N)=O)cc1[N+](=O)[O-],3.38µM*,-48.6%,16.9%,16.1%,?,2.91µM*
Cc1ccnc(NC(=O)CNC(=O)c2ccc(Br)o2)c1,?,.,6.1%,-7.5%,?,16.4µM*
CCOC(=O)c1sc2nc(-c3cccnc3)ccc2c1N,0.477µM*,.,0.447µM*,0.501µM*,?,2.59µM*
Oc1c(N=Nc2ccccn2)ccc2ccccc12,1.35µM*,-66.9%,-5.1%,-8.6%,?,?
Cc1ccc(C)c(CNC(=O)Nc2ccccc2)c1,13.5µM*,.,?,?,?,?
COCCNc1nc2ccccc2n1CC(=O)c1ccc(OC)c(OC)c1,-0.9%,.,-0.3%,-1.3%,-25.9%,-4.7%
COc1ccc(C2Nc3cccc4cccc(c34)N2)cc1Br,?,.,-1.5%,-0.5%,7.8%,-3.1%
CCOc1cc(/C=N/NC(=O)C(N)=O)cc(Br)c1O,0.0%,3.2%,1.8%,-5.8%,?,0.2%
CCOc1ccc(-c2ccc(SCC)nn2)cc1,1.2µM*,4.47µM*,0.708µM*,0.631µM*,?,1.16µM*
COc1cc2c(cc1OC)C(C(=O)N1CCN(c3ccccc3)CC1)C(c1cccs1)N(C)C2=O (stereo unspecified),7.6%,1.6%,-4.3%,0.4%,18.4µM*,-6.7%
O=C(COc1ccccc1)Nc1ccc(-c2nnc(-c3ccco3)o2)cc1,1.4%,12.6µM*,?,1.12µM*,24.2%,9.6%
COc1cccc(OC)c1C(=O)OCCCOC(=O)c1c(OC)cccc1OC,-0.6%,.,-5.4%,-7.1%,20.6µM*,-8.5%
CCCn1c(-c2cccnc2Cl)nc2cc(Cl)c(Cl)cc21,-0.9%,-13.4%,1.0%,-0.6%,5.6%,-3.0%
COc1ccc(F)cc1S(=O)(=O)Nc1cccc(-c2ccc(N3CCC(C)CC3)nn2)c1,5.36µM*,.,.,.,.,.
COc1ccc(Br)cc1CNC(=O)CCc1cn(Cc2ccc(C)cc2)c2ccccc12,-1.3%,.,.,.,.,.
O=C(C[n+]1ccn(-c2ccccc2)c1)c1ccc([N+](=O)[O-])cc1,-1.2%,.,-0.1%,26.9%,-18.4%,-3.7%
O=C(CS(=O)(=O)c1cccc2nsnc12)N1CCN(c2ccc(F)cc2)CC1,-1.1%,.,.,.,.,.
C=CCn1c(C)cc(C(=O)COC(=O)C2CC(=O)N(Cc3ccccc3)C2)c1C (stereo unspecified),23.9µM*,12.0%,2.5%,-7.4%,?,2.8%
COc1ccc(Nc2cc(C)nc3ncnn23)cc1Cl,0.9%,.,?,19.5%,18.1%,?
COc1ccc(CNC(=O)COC(=O)CCOc2ccccc2)cc1,-4.0%,3.0%,-1.2%,3.5%,-0.4%,0.0%
O=C(Nc1ccc2c(c1)OCCO2)c1ccc(Br)cc1,1.07µM*,.,2.51µM*,1.26µM*,?,?
CCOC(=O)c1ccc(NS(=O)(=O)c2cn(C)c(C)n2)cc1,0.3%,.,.,.,.,.
SMILES,FLuc modulator,SMN2 splice enh,NPC1 promoter act,Rab9 promoter act,ELG1 repair inh,ELG1 genotoxic
O=C(OCc1ccccc1)/C(=C(\O)c1ccccc1Br)c1ccc(-c2ccccc2)cn1,-3.4%,.,0.6%,1.0%,-2.3%,5.9%
COC(=O)CSc1ccc(S(=O)(=O)N2CCCCCC2)cc1[N+](=O)[O-],-2.3%,-5.1%,-8.0%,5.1%,10.3µM*,-0.2%
COc1ccc(NC(=O)N2CCC3(CC2)CCN(S(=O)(=O)c2ccccc2)CC3)cc1,.,-29.7%,.,.,.,.
Cc1cc2c(cc1S(=O)(=O)CCC(=O)Nc1cccc(C(F)(F)F)c1)OCC(=O)N2,1.6%,.,-1.9%,-3.6%,2.4%,1.9%
Cc1ccc(NC(=O)Nc2ccccc2C(=O)NCc2ccccc2)cc1,4.78µM*,2.2%,21.1%,20.7%,?,?
CCN(CC(=O)Nc1ccc(NC(C)=O)cc1)C(=O)c1cc2ccccc2oc1=O,-17.8%,.,-6.0%,-3.0%,9.3%,2.2%
CN1CCN(c2ccc(NC(=O)c3ccc(-c4cccc([N+](=O)[O-])c4)o3)cc2)CC1,15.1µM*,-4.5%,11.7%,8.2%,?,2.5%
O=C(Nc1ccc(N2CCN(C(=O)c3ccco3)CC2)cc1)c1cc(Br)ccc1Cl,.,.,-19.3%,-18.2%,11.6µM*,-10.6%
Cc1ccnc(NS(=O)(=O)c2ccc(NS(C)(=O)=O)cc2)n1,6.5%,.,1.6%,-4.1%,-2.4%,-0.7%
COC(=O)c1ccc(CNC(=O)CSC2=NCCS2)cc1,-6.5%,8.6%,-1.1%,0.2%,7.8%,-3.1%
O=[N+]([O-])c1cccc(OCC(O)CN2CCN(S(=O)(=O)c3cc(Cl)ccc3Cl)CC2)c1 (stereo unspecified),2.5%,.,0.4%,3.5%,?,0.6%
Cc1ccc(-c2nnc(-c3cccnc3)o2)cc1,12µM*,.,2.82µM*,?,?,20.6µM*
COc1ccc(/C=C/C(=O)c2ccoc2)cc1,4.26µM*,-15.2%,19.7%,22.7%,?,5.8%
COc1cc(OC)cc(C(=O)Nn2c(C)nc3ccccc3c2=O)c1,5.9%,13.1%,-0.4%,-5.4%,-15.7%,-1.5%
CCn1c(SCC(=O)Nc2ccc3c(c2)OCCO3)nnc1-c1cccnc1,23.9µM*,.,3.1%,16.0%,23.6%,2.1%
COC(=O)C1=C(c2ccccc2)c2ccccc2S(=O)(=O)N1CC(=O)Nc1cc(C)ccc1C,3.0%,0.2%,.,.,.,.
CCN(CC)c1ccc(C(=O)Nc2ccccc2)cc1[N+](=O)[O-],12µM*,11.2µM*,?,?,?,0.2%
CCOc1ccc(S(=O)(=O)N2CCCC(C(=O)N3CCN(c4ccccc4)CC3)C2)cc1 (stereo unspecified),-0.1%,.,-2.2%,-6.1%,0.0%,-22.9%
O=C(CSCc1ccc(Cl)cc1)NCCSCc1ccco1,-15.7%,.,-11.0%,-3.4%,9.4%,-2.1%
CCc1ccc(OCc2n[nH]c(=S)n2C(C)CCCC(C)C)cc1 (stereo unspecified),?,10.9%,0.3%,-3.1%,-14.9%,-3.4%
Cc1ccc(C(=O)Nn2cnc3ccccc3c2=O)cc1C,13.5µM*,.,3.16µM*,2.51µM*,?,?
COc1ccc2c(=O)c(-c3ccc(C)cc3)c(-c3ccccc3)oc2c1,.,.,.,.,?,0.5%
